Assay results published in PubChem BioAssay (NCI).
The panel holds about 83,000 compounds, 20% with a hit somewhere; the sample as a whole holds those more often.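 The test compound was applied at a single concentration to cells in 96-well plates for 48 hours, and percent growth was recorded.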 A number with no mark means an inactive call. Calls of active or inactive are those of the source. The calls were made as follows: active = growth percent below 10; inactive = the rest.

What was measured:
Experiment in all cases: NCI-60 one-dose screen, 48 h (100 = growth as untreated, 0 = no growth, -100 = all killed)
[1] = system: NCI-H460 lung; details: 10 µM unless noted
[2] = system: COLO 205 colon; details: 10 µM
[3] = system: K-562 leukemia; details: 10 µM unless noted
[4] = system: MALME-3M melanoma; details: 10 µM unless noted
[5] = system: RXF 393 renal; details: 10 µM unless noted
[6] = system: M14 melanoma; details: 10 µM unless noted
[7] = system: HCT-15 colon; details: 10 µM
[8] = system: SNB-75 CNS; details: 10 µM unless noted
[9] = system: SNB-19 CNS; details: 10 µM unless noted
[10] = system: SK-MEL-5 melanoma; details: 10 µM unless noted
[11] = system: ACHN renal; details: 10 µM unless noted
[12] = system: SR leukemia; details: 10 µM
[13] = system: OVCAR-8 ovarian; details: 10 µM unless noted
[14] = system: OVCAR-4 ovarian; details: 10 µM unless noted
[15] = system: IGROV1 ovarian; details: 10 µM
[16] = system: OVCAR-3 ovarian; details: 10 µM unless noted
[17] = system: BT-549 breast; details: 10 µM
[18] = system: MDA-MB-435 melanoma; details: 10 µM unless noted
[19] = system: SW-620 colon; details: 10 µM unless noted
[20] = system: HCC-2998 colon; details: 10 µM unless noted

CN1CCN(C(=O)COc2ccc(/C=C3\CC4C5CC=C6CC(Cl)CCC6(C)C5CCC4(C)C3=O)cc2)CC1 (stereo not given)
growth [1]: 17.2%
growth [2]: 60.5%
growth [3]: 18.3%
growth [4]: 73.8%
growth [5]: 79%
growth [6]: -13% (active)
growth [7]: 54.4%
growth [8]: 86.8%
growth [9]: 98%
growth [10]: 80.4%
growth [11]: 80.1%
growth [12]: 0.223% (active)
growth [13]: 78.9%
growth [14]: 70.7%
growth [15]: 86.6%
growth [16]: 76.1%
growth [17]: 87.3%
growth [18]: 56.6%
growth [19]: 40.4%
growth [20]: 90.6%

CCOP(=O)(OCC)Oc1ccc(Sc2ccc(OP(=O)(OCC)OCC)cc2)cc1
growth [1]: 113%
growth [2]: 110%
growth [3]: 102%
growth [4]: 93.5%
growth [5]: 106%
growth [6]: 100%
growth [7]: 107%
growth [8]: 95%
growth [10]: 100%
growth [11]: 115%
growth [12]: 94.2%
growth [13]: 99.8%
growth [14]: 116%
growth [15]: 98%
growth [16]: 111%
growth [17]: 96%
growth [18]: 96.8%
growth [19]: 113%
growth [20]: 102%

CC(CC(C#N)(c1ccccc1)c1ccccc1)N1CCOCC1 (stereo not given)
growth [1]: 112%
growth [2]: 101%
growth [3]: 83.5%
growth [4]: 120%
growth [5]: 112%
growth [6]: 114%
growth [7]: 102%
growth [8]: 104%
growth [9]: 92.2%
growth [10]: 102%
growth [11]: 102%
growth [12]: 84.3%
growth [13]: 108%
growth [14]: 108%
growth [15]: 102%
growth [16]: 105%
growth [17]: 111%
growth [19]: 106%

CC[C@@H](C)/C=C(C)/C=C/C(=O)c1c(O)c(-c2ccc(O)cc2)cn(O)c1=O
growth [1]: 1% (active)
growth [2]: 85.2%
growth [3]: 12.1%
growth [4]: -7% (active)
growth [5]: 19.8%
growth [6]: -1.25% (active)
growth [7]: 30.7%
growth [8]: 2.38% (active)
growth [9]: 13.6%
growth [10]: -75.6% (active)
growth [13]: 4.95% (active)
growth [15]: 5.54% (active)
growth [16]: 25.7%
growth [17]: 18%
growth [18]: 24.1%
growth [19]: 20.2%
growth [20]: 36.4%

CC1(C)N=C(N)N=C(N)N1c1ccc(CCCCc2ccc(S(=O)(=O)F)cc2)cc1
growth [1]: 12.3%
growth [2]: 41.9%
growth [3]: 19.7%
growth [4]: 52.8%
growth [5]: 43.2%
growth [6]: 27.6%
growth [7]: 36.8%
growth [8]: 63.7%
growth [9]: 42%
growth [10]: 19.3%
growth [11]: 39.2%
growth [12]: 38%
growth [13]: 24.3%
growth [14]: 86.1%
growth [15]: 30.2%
growth [16]: 33.2%
growth [17]: 48.7%
growth [18]: 18.9%
growth [19]: 19.4%
growth [20]: 45.3%

CCC1CN1P(=O)(OCCOC)N1CC1CC (stereo not given)
growth [1]: 111%
growth [3]: 109%
growth [4]: 110%
growth [5]: 110%
growth [6]: 109%
growth [7]: 99.4%
growth [8]: 92.9%
growth [9]: 104%
growth [10]: 109%
growth [11]: 103%
growth [12]: 93.8%
growth [13]: 105%
growth [14]: 109%
growth [15]: 111%
growth [16]: 119%
growth [17]: 106%
growth [18]: 98.9%
growth [19]: 106%
growth [20]: 104%

CC(C)Nc1ccc(Nc2ccccc2)cc1
growth [1]: 11%
growth [2]: 43.6%
growth [3]: 24.6%
growth [4]: 43%
growth [5]: 55.5%
growth [6]: 47.7%
growth [7]: 84.3%
growth [8]: 29.8%
growth [9]: 33.7%
growth [10]: 57.9%
growth [12]: 51.2%
growth [13]: 28.1%
growth [14]: 28.3%
growth [15]: 27%
growth [16]: 7.43% (active)
growth [17]: 22.8%
growth [18]: 23%
growth [19]: 33.8%
growth [20]: 49.6%

O=C(NCc1ccc([N+](=O)[O-])cc1)Nc1ccc(S(=O)(=O)F)cc1
growth [1]: 95.8%
growth [2]: 107%
growth [3]: 93%
growth [4]: 78.7%
growth [5]: 59.9%
growth [6]: 93.5%
growth [7]: 87.1%
growth [8]: 86.2%
growth [9]: 88.6%
growth [10]: 79.9%
growth [11]: 90.1%
growth [12]: 79.1%
growth [13]: 80%
growth [14]: 83.4%
growth [15]: 94.8%
growth [16]: 87%
growth [17]: 94.9%
growth [18]: 92.8%
growth [19]: 91.8%
growth [20]: 99.2%

C/C(=N/OC(=O)N(C)C)c1cc(Cl)ccc1Cl
growth [1]: 105%
growth [2]: 100%
growth [3]: 104%
growth [4]: 95.9%
growth [5]: 102%
growth [6]: 109%
growth [7]: 100%
growth [8]: 82.1%
growth [9]: 101%
growth [10]: 100%
growth [11]: 100%
growth [12]: 90.7%
growth [13]: 103%
growth [14]: 107%
growth [15]: 104%
growth [16]: 105%
growth [17]: 98.5%
growth [18]: 99.2%
growth [19]: 101%
growth [20]: 102%

CN1C(=O)NC(=O)C(N=Nc2ccc(Cl)cc2)C1=O (stereo not given)
growth [1]: 102%
growth [2]: 137%
growth [3]: 54.7%
growth [4]: 134%
growth [5]: 107%
growth [6]: 81.5%
growth [7]: 88%
growth [8]: 126%
growth [9]: 106%
growth [10]: 96%
growth [11]: 87.9%
growth [12]: 100%
growth [13]: 104%
growth [15]: 129%
growth [16]: 105%
growth [17]: 80.3%
growth [18]: 95.7%
growth [19]: 106%
growth [20]: 90.6%

CC(=O)Nc1ccc(C=C2C(=O)NC(=O)NC2=O)cc1
growth [2]: 106%
growth [3]: 104%
growth [5]: 118%
growth [7]: 103%
growth [8]: 84.2%
growth [9]: 98.4%
growth [10]: 115%
growth [11]: 109%
growth [12]: 95.7%
growth [13]: 101%
growth [14]: 107%
growth [15]: 107%
growth [16]: 125%
growth [17]: 112%
growth [18]: 101%
growth [20]: 104%

O=S(=O)(O)c1ccc(-c2ccc([As](=O)(O)O)cc2)cc1
growth [2]: 114%
growth [3]: 101%
growth [4]: 101%
growth [5]: 117%
growth [6]: 100%
growth [7]: 103%
growth [8]: 87.1%
growth [9]: 97.7%
growth [10]: 110%
growth [11]: 105%
growth [12]: 101%
growth [13]: 93.8%
growth [14]: 99.4%
growth [15]: 107%
growth [16]: 107%
growth [17]: 106%
growth [18]: 103%
growth [19]: 103%
growth [20]: 105%

CC(=O)N1N=C(c2ccccc2)CC1c1sc(N(CCCl)CCCl)nc1Cl (stereo not given)
growth [1]: 96.2%
growth [3]: 80%
growth [4]: 109%
growth [5]: 97.5%
growth [6]: 101%
growth [7]: 94.8%
growth [8]: 83.1%
growth [9]: 86.1%
growth [10]: 99.1%
growth [11]: 99.2%
growth [12]: 86.4%
growth [13]: 95.8%
growth [14]: 101%
growth [15]: 101%
growth [16]: 96.4%
growth [17]: 92.8%
growth [18]: 97.4%
growth [19]: 96.8%
growth [20]: 96.4%

CN(C)P1(N(C)C)=NP(N(C)C)(N(C)C)=NP(N(C)C)(N(C)C)=N1
growth [1]: 107%
growth [2]: 113%
growth [3]: 102%
growth [4]: 106%
growth [5]: 109%
growth [6]: 101%
growth [7]: 101%
growth [10]: 107%
growth [11]: 97.2%
growth [12]: 92.6%
growth [13]: 96.1%
growth [14]: 95%
growth [15]: 95.4%
growth [16]: 106%
growth [17]: 105%
growth [19]: 103%
growth [20]: 111%

CC(=O)OC1CCC2(C)C(=CCC3C4CC(CN5CC5)C(=O)C4(C)CCC32)C1 (stereo not given)
growth [1]: 88.2%
growth [2]: 89.2%
growth [4]: 103%
growth [5]: 93.6%
growth [6]: 93.4%
growth [7]: 89.7%
growth [8]: 93.9%
growth [9]: 98.4%
growth [10]: 99.1%
growth [11]: 76.4%
growth [12]: 22.9%
growth [13]: 85%
growth [14]: 83.1%
growth [15]: 89.2%
growth [16]: 112%
growth [17]: 96.9%
growth [18]: 90.4%
growth [19]: 65.3%
growth [20]: 112%

CC(=O)N(C)C1=Nc2ccc(Cl)cc2C(c2ccccc2)=[N+]([O-])C1
growth [1]: 111%
growth [2]: 105%
growth [3]: 109%
growth [4]: 121%
growth [5]: 109%
growth [6]: 114%
growth [7]: 108%
growth [8]: 95.9%
growth [9]: 96.3%
growth [10]: 105%
growth [11]: 98.7%
growth [12]: 86.1%
growth [13]: 102%
growth [14]: 114%
growth [15]: 106%
growth [16]: 117%
growth [17]: 106%
growth [18]: 111%
growth [19]: 107%

CNC(=O)Oc1ccccc1-c1ccccc1
growth [1]: 112%
growth [2]: 113%
growth [3]: 99.6%
growth [4]: 102%
growth [5]: 120%
growth [6]: 99.7%
growth [7]: 106%
growth [8]: 88.3%
growth [9]: 97.7%
growth [10]: 107%
growth [11]: 108%
growth [12]: 99%
growth [13]: 103%
growth [14]: 110%
growth [15]: 99.3%
growth [16]: 105%
growth [17]: 103%
growth [18]: 99.3%
growth [19]: 103%
growth [20]: 101%
